From PubChem BioAssay
MITF inh = blocks MITF activity; AID 2240; TRPM1 promoter luciferase, luminescence, 24 h; 37,000 compounds, 0.28% hits; inhibition, % (concentration not given with the values); in the data active = inhibition above about 85%; inconclusive = no clear call, values can overlap the other calls; inactive = below about 68%;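 note: human melanocyte line stably carrying TRPM1 promoter luciferase reporter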
NOMO-1 viab = STK33 inhibitor candidate reducing NOMO-1 cell viability; 37,000 compounds, 7.5% hits; NOMO-1 AML viability, CellTiter-Glo luminescence, 72 h; inhibition, % (test concentration not listed); in the data active = inhibition above about 80%; inconclusive = no clear call, values can overlap the other calls
Hedgehog inh = blocks Sonic Hedgehog signaling. Shh-LIGHT2 Gli-luciferase reporter, 30 h. inhibition, % (no concentration beside the values). 22,000 compounds, 2.1% hits;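 active = mean inhibition across valid replicates above about 65%, limit read from the data; inconclusive = mean under the limit, yet half or more replicates past it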;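 note: pathway switched on by Shh-conditioned medium diluted 1 in 25 in low serum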
PD-1 reversal = reversal of PD-1 mediated T-cell inhibition | activation, % (test concentration not listed) | 29,000 tested, under 10 active | primary human CD4 T cells, PD-L1 beads, CellTiter-Glo 96 h; call rule not given here;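 note: 0% = median vehicle wells and 100% = positive control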
Active calls of the source: *; ? = inconclusive; . = no result shown; ! = not active in a repeat. Most compounds without a hit are left out; they make up all but 7.9% or so of the library.

SMILES | MITF inh | NOMO-1 viab | Hedgehog inh | PD-1 reversal
O=C(NCCc1c[nH]c2ccccc12)NC12CC3CC(CC(C3)C1)C2 | -64.3 | 42.8 | . | -0.1
Oc1ccc(CCCc2ccc3c(c2)OCO3)c(O)c1 | -14.1 | 19.3 | -22.8 | 0.7
COc1cccc(N2C(=O)CC(SCC(=O)Nc3ccc4ccccc4c3)C2=O)c1 (stereo unspecified) | -12.3 | 22.9 | 3.5 | -3.9
C[C@@H]1CN([C@H](C)CO)C(=O)c2cccc(NC(=O)Nc3ccc(C(F)(F)F)cc3)c2O[C@H]1CN(C)Cc1ccc(-c2ccccc2)cc1 | 10.2 | 109.6* | -4.3 | .
C[C@H]1CN([C@@H](C)CO)C(=O)c2cccc(NC(=O)c3ccc(-c4nccs4)cc3)c2O[C@@H]1CN(C)Cc1ccc(-c2ccccc2)cc1 | 29.7 | ? | 22.1 | .
Cc1ccc(S(=O)(=O)Nc2ccc3c(c2)CC(=O)N([C@H](C)CO)C[C@@H](C)[C@@H](CN(C)Cc2ccc(C(F)(F)F)cc2)O3)cc1 | -1.0 | 114.5* | 14.4 | -1.9
Cc1ccc(S(=O)(=O)Nc2ccc3c(c2)CC(=O)N([C@@H](C)CO)C[C@@H](C)[C@@H](CN(C)Cc2ccc(Oc4ccccc4)cc2)O3)cc1 | 40.6 | 114.8* | 27.5 | -3.0
C[C@H](CO)N1C[C@H](C)[C@H](CN(C)Cc2ccc(Cl)c(Cl)c2)Oc2ccc(NC(=O)Nc3ccc(C(F)(F)F)cc3)cc2C1=O | 48.7 | 124.7* | -6.5 | -0.5
C[C@@H]1CCCCO[C@@H](CN(C)S(=O)(=O)c2cccs2)[C@@H](C)CN([C@H](C)CO)C(=O)c2cc(NC(=O)Nc3ccc(C(F)(F)F)cc3)ccc2O1 | 10.6 | 40.1 | -9.3 | .
C[C@@H]1CN([C@H](C)CO)C(=O)c2cccc(NC(=O)CCCCCC(=O)Nc3ccccc3N)c2O[C@H]1CN(C)CC1CC1 | 12.9 | 122.2* | . | 0.2
COc1ccc(CN(C)C[C@@H]2Oc3ccc(NC(=O)CCCCCC(=O)Nc4ccccc4N)cc3CC(=O)N([C@@H](C)CO)C[C@@H]2C)cc1 | 27.4 | 126.8* | . | -0.4
Cc1cc(-c2ccccc2)nc2c1/C(=N\O)CC(C)(C)C2 | -22.5 | 101.0* | -7.6 | -3.4
COc1ccc(S(=O)(=O)Nc2ccc3c(c2)C(=O)N([C@@H](C)CO)C[C@H](C)[C@H](CN(C)Cc2ccc(C(=O)Nc4ccccc4N)cc2)O3)cc1 | 11.2 | 108.8* | . | -0.5
COc1ccc(OCC(=O)Nc2cc(-c3nnc(OC)c4ccccc34)ccc2N2CCCCC2)cc1 | 72.7 | 89.1* | . | 2.4
Cc1ccc(Nc2nc(N)nc(CN3CCN(C(c4ccccc4)c4ccccc4)CC3)n2)cc1 | 46.6 | 89.4* | . | -9.2
CN(C)/C=C/C(=O)c1sc(SCc2ccc(Cl)cc2)c2c1CC(C)(C)CC2=O | -1.0 | 113.5* | 11.5 | -1.5
C[C@@H]1CN([C@@H](C)CO)C(=O)c2cc(NC(=O)Nc3ccc(C(F)(F)F)cc3)ccc2O[C@@H]1CN(C)Cc1ccc(Cl)c(Cl)c1 | 18.1 | 107.6* | -7.9 | 0.7
C[C@@H]1CN([C@@H](C)CO)C(=O)c2cc(NC(=O)NC3CCCCC3)ccc2O[C@@H]1CN(C)Cc1ccc(Cl)c(Cl)c1 | 32.3 | 22.1 | 20.2 | -0.9
Oc1ccccc1-c1cc(-c2ccc3c(c2)OCO3)cc(-c2ccccc2)n1 | -7.2 | 32.5 | -11.4 | 0.6
C[C@@H]1CN([C@@H](C)CO)C(=O)c2cccc(NC(=O)CCCCCC(=O)Nc3ccccc3N)c2O[C@H]1CN(C)S(=O)(=O)c1ccc(Cl)cc1 | -8.9 | 94.6* | . | -2.8
CCN(CCS(=O)(=O)c1ccc(C)cc1)C(=O)c1ccc(-c2cc(C(F)(F)F)nn2C)s1 | 11.9 | -3.2 | 12.6 | -0.9
O=C(Oc1c(CN2CCOCC2)cc(Cl)c2cccnc12)c1ccc([N+](=O)[O-])cc1 | 69.5 | 138.9* | . | -14.5
C[C@@H]1CN([C@@H](C)CO)C(=O)c2cc(NC(=O)CCCCCC(=O)Nc3ccccc3N)ccc2O[C@H]1CN(C)Cc1ccccc1 | 11.9 | 18.2 | . | 0.5
COc1ccc(C(=O)C(C)Oc2cccc(NC(=O)c3ccccc3[N+](=O)[O-])c2)cc1 (stereo unspecified) | -7.2 | 25.8 | . | 3.8
CN1CCN(CCCN2c3ccccc3Sc3ccc(Cl)cc32)CC1 | 4.1 | 105.7*! | 75.2*! | .
COc1ccc(C(=O)C(C)Oc2cccc(NC(=O)c3cccc([N+](=O)[O-])c3)c2)cc1 (stereo unspecified) | -2.6 | -8.8 | . | .
Cc1ccc(C(=O)CSc2nnc(-c3cc(C(C)(C)C)nn3Cc3cccc(C)c3)o2)cc1 | 12.7 | 37.6 | -14.4 | 4.4
CC(=O)c1cccc(N(CC(=O)Nc2ccc(C)cc2)S(C)(=O)=O)c1 | -9.6 | 0.8 | . | .
CCN(CC)C(=O)N1CCN(CCC#N)CC1 | 6.2 | 22.1 | . | 0.4
O=C(CSc1nnc(-c2cccs2)n1-c1ccccc1)Nc1ccccc1Cl | 9.3 | -1.6 | . | -0.1
